Data taken from the supplement of paper PMC12808144.

What was measured:
Mel-DCC-11 = assay: cell viability relative to DMSO control (fraction of DMSO control); higher = less cytotoxic, active = 0.5 or less; conditions: 1 µM; 120 h
Outline: (§1)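 Patient-derived Mel-DCC-11, its resistant subline Mel-DCC-11-R (alone and with 8 µM of its selecting drug) and NHEM-hTERT immortalized melanocytes were exposed for 120 h to 315 approved anti-cancer drugs at 1 µM in duplicate. Luminescence was read with ATPlite 1step. Viability was normalised to vehicle controls and averaged over duplicates.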

NHEM-hTERT = assay: as above; conditions: 1 µM; 120 h
Outline: as §1

Mel-DCC-11-R = assay: cell viability relative to DMSO control (fraction of DMSO control); higher = less cytotoxic, active = 0.8 or less; conditions: 1 µM, 120 h
Outline: as §1

Measured: cell viability

Nc1[nH]c(=O)ncc1F [Fluorocytosine]
inactive: Mel-DCC-11 1.16 | NHEM-hTERT 1.04 | Mel-DCC-11-R; vemurafenib co-treatment 0 µM 0.936 | Mel-DCC-11-R; vemurafenib co-treatment 8 µM 1.08

CC(C)[C@H](NC(=O)[C@H](CC(=O)O)NC(=O)[C@H](CCCCN)NC(=O)[C@@H](N)CCCNC(=N)N)C(=O)N[C@@H](Cc1ccc(O)cc1)C(=O)O [Thymopentin]
inactive: Mel-DCC-11 1.13 | NHEM-hTERT 1.01 | Mel-DCC-11-R; vemurafenib co-treatment 0 µM 1.21 | Mel-DCC-11-R; vemurafenib co-treatment 8 µM 1.04

Cc1nc2ccc(CN(C)c3ccc(C(=O)N[C@@H](CCC(=O)O)C(=O)O)s3)cc2c(=O)[nH]1 [Raltitrexed]
inactive: Mel-DCC-11 1 | NHEM-hTERT 1.03 | Mel-DCC-11-R; vemurafenib co-treatment 0 µM 1.16 | Mel-DCC-11-R; vemurafenib co-treatment 8 µM 1.09

CN(CCOc1ccc(CC2SC(=O)NC2=O)cc1)c1ccccn1.O=C(O)/C=C\C(=O)O (stereo not drawn) [Rosiglitazone maleate]
inactive: Mel-DCC-11 1.17 | NHEM-hTERT 1.06 | Mel-DCC-11-R; vemurafenib co-treatment 0 µM 0.97 | Mel-DCC-11-R; vemurafenib co-treatment 8 µM 1.12

CN(C)C(=O)COC(=O)Cc1ccc(OC(=O)c2ccc(N=C(N)N)cc2)cc1.CS(=O)(=O)O [Camostat mesilate]
inactive: Mel-DCC-11 1.03 | NHEM-hTERT 0.975 | Mel-DCC-11-R; vemurafenib co-treatment 0 µM 1.1 | Mel-DCC-11-R; vemurafenib co-treatment 8 µM 1.21

CC1(C)[C@@H](O[C@H]2O[C@H](C(=O)O)[C@@H](O)[C@H](O)[C@H]2OC2O[C@H](C(=O)O)[C@@H](O)[C@H](O)[C@H]2O)CC[C@]2(C)[C@H]3C(=O)C=C4[C@@H]5C[C@@](C)(C(=O)O)CC[C@]5(C)CC[C@@]4(C)[C@]3(C)CC[C@@H]12 (stereo partly drawn) [Glycyrrhizin]
inactive: Mel-DCC-11 1.13 | NHEM-hTERT 1.01 | Mel-DCC-11-R; vemurafenib co-treatment 0 µM 1.06 | Mel-DCC-11-R; vemurafenib co-treatment 8 µM 1.19

COc1ccc(C(Cl)=C(c2ccc(OC)cc2)c2ccc(OC)cc2)cc1 [Chlorotrianisene]
inactive: Mel-DCC-11 0.717 | NHEM-hTERT 0.795 | Mel-DCC-11-R; vemurafenib co-treatment 0 µM 0.86 | Mel-DCC-11-R; vemurafenib co-treatment 8 µM 0.833

CC[C@H](Nc1ncnc2[nH]cnc12)c1nc2cccc(F)c2c(=O)n1-c1ccccc1 [Idelalisib]
inactive: Mel-DCC-11 0.978 | NHEM-hTERT 0.983 | Mel-DCC-11-R; vemurafenib co-treatment 0 µM 1.07 | Mel-DCC-11-R; vemurafenib co-treatment 8 µM 0.961

Oc1cc(O)cc(/C=C/c2ccc(O)c(O)c2)c1 [Piceatannol]
inactive: Mel-DCC-11 0.919 | NHEM-hTERT 1.09 | Mel-DCC-11-R; vemurafenib co-treatment 0 µM 0.982 | Mel-DCC-11-R; vemurafenib co-treatment 8 µM 1

C[C@H](Nc1ncnc2nc[nH]c12)c1cc2cccc(Cl)c2c(=O)n1-c1ccccc1 [Duvelisib]
inactive: Mel-DCC-11 0.965 | NHEM-hTERT 0.912 | Mel-DCC-11-R; vemurafenib co-treatment 0 µM 1.21 | Mel-DCC-11-R; vemurafenib co-treatment 8 µM 0.864

CC(C)C[C@@H](NC(=O)[C@H](O)[C@@H](N)Cc1ccccc1)C(=O)O.Cl [Bestatin hydrochloride]
inactive: Mel-DCC-11 1.15 | NHEM-hTERT 1.08 | Mel-DCC-11-R; vemurafenib co-treatment 0 µM 0.993 | Mel-DCC-11-R; vemurafenib co-treatment 8 µM 1.14

CC(=O)O[C@]1(C(C)=O)CC[C@H]2[C@@H]3C=C(C)C4=CC(=O)CC[C@]4(C)[C@H]3CC[C@@]21C [Megestrol acetate]
inactive: Mel-DCC-11 1.35 | NHEM-hTERT 1.04 | Mel-DCC-11-R; vemurafenib co-treatment 0 µM 1.13 | Mel-DCC-11-R; vemurafenib co-treatment 8 µM 1

COc1cc(C[C@H]2C(=O)OC[C@@H]2Cc2ccc(OC)c(OC)c2)ccc1O [Arctigenin]
inactive: Mel-DCC-11 3.4 | NHEM-hTERT 1.21 | Mel-DCC-11-R; vemurafenib co-treatment 0 µM 1.01 | Mel-DCC-11-R; vemurafenib co-treatment 8 µM 0.855

CN(C)C/C=C/C(=O)Nc1cc2c(Nc3ccc(F)c(Cl)c3)ncnc2cc1O[C@H]1CCOC1.O=C(O)/C=C\C(=O)O.O=C(O)/C=C\C(=O)O [Afatinib Dimaleate]
inactive: NHEM-hTERT 1.13

O=S(=O)([O-])CCS.[Na+] [Mesna]
inactive: Mel-DCC-11 1.18 | NHEM-hTERT 1.09 | Mel-DCC-11-R; vemurafenib co-treatment 0 µM 1.11 | Mel-DCC-11-R; vemurafenib co-treatment 8 µM 1.08

NC(=O)c1ncn([C@@H]2O[C@H](CO)[C@@H](O)[C@H]2O)c1N [AICAR (Acadesine)]
inactive: NHEM-hTERT 1.06

CC(=O)Nc1cccc(-n2c(=O)n(C3CC3)c(=O)c3c(Nc4ccc(I)cc4F)n(C)c(=O)c(C)c32)c1 [Trametinib]
active: NHEM-hTERT 0.453

CO[C@H]1C=CO[C@@]2(C)Oc3c(C)c(O)c4c(O)c(c(/C=N/N5CCN(C)CC5)c(O)c4c3C2=O)NC(=O)/C(C)=C\C=C/[C@H](C)[C@H](O)[C@@H](C)[C@@H](O)[C@@H](C)[C@H](OC(C)=O)[C@@H]1C [Rifampicin]
inactive: Mel-DCC-11 0.597 | NHEM-hTERT 1.03 | Mel-DCC-11-R; vemurafenib co-treatment 0 µM 0.882 | Mel-DCC-11-R; vemurafenib co-treatment 8 µM 0.848
